The test system of assay [1] is Staphylococcus aureus. The settings on record: Concentration 32 ug.mL-1; ASSAY_TEST Inhibition of Bacterial Growth; detection method Absorption (OD600); MEDIA CAMHB; plate type 384well; NBS; CORNING #3640; time 18 hr.
Assay [2] deals with Escherichia coli. The settings on record: Concentration 32 ug.mL-1; ASSAY_TEST Inhibition of Bacterial Growth; detection method Absorption (OD600); MEDIA CAMHB; plate type 384well; NBS; CORNING #3640; time 18 hr.

Entries with a potency or affinity are not part of this list.

Turning to `CN(C)CCCNC(=O)c1cc(NC(=O)c2cc(NC(=O)c3cc(NC(=N)N)cn3C)cn2C)cn1C.O=C(O)C(F)(F)F.O=C(O)C(F)(F)F`, the Inhibition is listed as 14.94% in assay [1] and -3.99% in assay [2].

For `Cc1ncc(CNc2ccc(C(F)(F)F)cc2)c(N)n1`, the Inhibition in assay [1] is on record as -6.95%; in assay [2], -11.04%.

Regarding `COC(=O)CCC(=O)Nc1cc(C(=O)Nc2cc(C(=O)NCCCN(C)C)n(C)c2)n(C)c1.O=C(O)C(F)(F)F`, the Inhibition in assay [1] is reported as 5.2%; in assay [2], -12.96%.

In the case of `Cn1cc(NC(=O)c2cc(NC(=O)c3sc(N)nc3C(F)(F)F)cn2C)cc1C(=O)NCCN1CCOCC1.O=C(O)C(F)(F)F`, the Inhibition is listed as 12.04% in assay [1] and -24.64% in assay [2].

`COC(=O)c1ccc(C(=O)Nc2cc(C(=O)Nc3cc(C(=O)NCCCN(C)C)n(C)c3)n(C)c2)cc1.O=C(O)C(F)(F)F`: the Inhibition in assay [1] is -1.58%; in assay [2], -9.36%.

`CC(C)n1cc(NC(=O)c2cc(NC(=O)c3cc(NC=O)cn3C(C)C)cn2C)cc1C(=O)NCCCN(C)C.O=C(O)C(F)(F)F`: the Inhibition is reported as 2.98% in assay [1] and -12.14% in assay [2].

Consider `CC(C)CCc1sc(N)nc1C(=O)Nc1cc(C(=O)Nc2cc(C(=O)NCCN3CCOCC3)n(C)c2)n(C)c1.O=C(O)C(F)(F)F`, for which the Inhibition in assay [1] is reported as 26.32%; in assay [2], -8.65%.

On to `Cn1cc(NC(=O)c2cc(NC(=O)c3cc(NC(=O)c4ccc(Cl)cc4Cl)cn3C)cn2C)cc1C(=O)NCCN1CCOCC1.O=C(O)C(F)(F)F`, for which the Inhibition in assay [1] is 45.87%; in assay [2], -8.53%.

In the case of `CC(C)CCc1sc(NC(=O)c2cc(NC(=O)c3cc(NC(=O)c4ccc(C(=O)O)cc4)cn3C)cn2C)nc1C(=O)NCCCN(C)C.O=C(O)C(F)(F)F`, the Inhibition in assay [1] is 8.57%; in assay [2] it was -17.53%.

Regarding `Cn1cc(NC(=O)c2cc(NC(=O)c3ccc(/C=C/c4cccc(F)c4)cc3)cn2C)cc1C(=O)NCCN1CCOCC1.O=C(O)C(F)(F)F`, the Inhibition in assay [1] was 33.99%; in assay [2], -7.74%.

As to `COCCOC1CCN(C(=O)c2cc(NC(=O)c3cc(NC(=O)c4ccc(/C=C/c5cnc6ccccc6c5)cc4)cn3C)cn2C)CC1`, the figures for the Inhibition in assay [1] and in assay [2] were 5.5% and 7.07%, respectively.

`COC(=O)CCC(=O)Nc1cc(C(=O)Nc2cc(C(=O)NCCC(=N)N)n(C)c2)n(C)c1.O=C(O)C(F)(F)F`: the results for the Inhibition in assay [1] and in assay [2] were 0.86% and -6.39%, respectively.

In the case of `COC(=O)CCC(=O)Nc1cc(C(=O)Nc2cc(C(=O)NCCN3CCOCC3)n(C)c2)n(C)c1.O=C(O)C(F)(F)F`, the Inhibition is 3.68% in assay [1] and -5.38% in assay [2].

Take `Cc1ncc(CO)c(N)n1`: the Inhibition in assay [1] is listed as 1.81%; in assay [2], -19.21%.

For `CCOC(=O)c1cc(NC(=O)c2cc(NC(=O)c3sc(N)nc3C(F)(F)F)cn2C)cn1C`, the Inhibition in assay [1] is listed as 23.52%; in assay [2] it was -5.76%.

With `CCOC(=O)c1cc(NC(=O)c2cc(NC(=O)c3nc(N)sc3C(C)C)cn2C)cn1C`, the Inhibition in assay [1] is 29.56%; in assay [2], -5.15%.

Take `Cc1ncc(CNc2ccc(F)cc2)c(N)n1`: the results for the Inhibition in assay [1] and in assay [2] were 25.09% and -15.16%, respectively.

`CN(C)CCCNC(=O)c1cc(NC(=O)c2cc(NC(=O)c3ccc(C(=O)O)cc3)cn2C)cn1C.O=C(O)C(F)(F)F`: the Inhibition in assay [1] is 10.82%; in assay [2], -6.1%.

As for `CCOC(=O)c1cc(NC(=O)c2cc(NC(=O)c3nc(N)sc3CCC(C)C)cn2C)cn1C`, the Inhibition in assay [1] is recorded as 16.22%; in assay [2], -10.89%.

One may read the Inhibition as the drop in the measured response relative to a control, in per cent.

The values above are taken from ChEMBL document CHEMBL4513139, “CO-ADD screening of University of Strathclyde (UK) compounds”.
